Our source for the binding signal values is publication PMC11006913.

Common to all, as to test: PBM; 200 nM protein, PBS
Holding throughout (settings): dsDNA, one strand shown

In one assay the target is HESX1 (Homo sapiens, UniProt Q9UBX0 95-180, R109Q).
For assay [1], the target named is VAX1 (Homo sapiens, UniProt Q5SQQ9 86-172).
The target in assay [2] is VAX1 (Homo sapiens, UniProt Q5SQQ9 86-172, T142I).
The target of assay [3] is VAX1 (Homo sapiens, UniProt Q5SQQ9 86-172, K157R).
Assay [4] concerns the target NKX3-2 (Homo sapiens, UniProt P78367 192-278, P234S).
Assay [5] has as its target NKX3-2 (Homo sapiens, UniProt P78367 192-278).

Chain of VAX1 (Homo sapiens, UniProt Q5SQQ9 86-172) (Q5SQQ9 86-172): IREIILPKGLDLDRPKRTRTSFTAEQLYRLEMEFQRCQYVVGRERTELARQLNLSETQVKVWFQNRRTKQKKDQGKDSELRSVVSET
Chain of VAX1 (Homo sapiens, UniProt Q5SQQ9 86-172, T142I) (Q5SQQ9 86-172 T142I): as the sequence (Q5SQQ9 86-172) above, with T57I counted along it
Chain of VAX1 (Homo sapiens, UniProt Q5SQQ9 86-172, K157R) (Q5SQQ9 86-172 K157R): as the sequence (Q5SQQ9 86-172) above, with K72R counted along it
Chain of NKX3-2 (Homo sapiens, UniProt P78367 192-278, P234S) (P78367 192-278 P234S): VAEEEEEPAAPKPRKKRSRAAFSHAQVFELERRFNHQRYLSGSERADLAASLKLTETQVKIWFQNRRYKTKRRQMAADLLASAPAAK
Chain of HESX1 (Q9UBX0 95-180 R109Q): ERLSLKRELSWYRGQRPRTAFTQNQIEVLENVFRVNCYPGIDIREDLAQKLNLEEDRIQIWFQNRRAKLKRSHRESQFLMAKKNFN
Chain of NKX3-2 (Homo sapiens, UniProt P78367 192-278) (P78367 192-278): as the sequence (P78367 192-278 P234S) above, with S43P counted along it

As for AATCAATT, the binding signal with HESX1 is 8.86 upbm affinity estimate (log intensity, higher = more binding, comparable within an allelic series).

On to AACTAAGC, for which the binding signal with VAX1 [1] was 9.21 upbm affinity estimate (log intensity, higher = more binding, comparable within an allelic series).

For the sequence ATCAACGG, the binding signal with VAX1 [1] is 9.55 upbm affinity estimate (log intensity, higher = more binding, comparable within an allelic series).

In the case of GCATATGA, the binding signal is 8.94 upbm affinity estimate (log intensity, higher = more binding, comparable within an allelic series) with VAX1 [1]; 8.6 upbm affinity estimate (log intensity, higher = more binding, comparable within an allelic series) with VAX1 [2]; 8.79 upbm affinity estimate (log intensity, higher = more binding, comparable within an allelic series) with VAX1 [3].

AAATTAGC: the binding signal with VAX1 [1] was 11.9 upbm affinity estimate (log intensity, higher = more binding, comparable within an allelic series); in the assay with VAX1 [2], 11.5 upbm affinity estimate (log intensity, higher = more binding, comparable within an allelic series); in the assay with VAX1 [3] it was 11.6 upbm affinity estimate (log intensity, higher = more binding, comparable within an allelic series).

On to CTTCATCA, for which the binding signal in the assay with VAX1 [1] is 9.74 upbm affinity estimate (log intensity, higher = more binding, comparable within an allelic series); with VAX1 [2] it was 9.33 upbm affinity estimate (log intensity, higher = more binding, comparable within an allelic series); in the assay with VAX1 [3] it was 9.51 upbm affinity estimate (log intensity, higher = more binding, comparable within an allelic series).

Turning to CGCTAGCG, the binding signal with VAX1 [1] is 7.32 upbm affinity estimate (log intensity, higher = more binding, comparable within an allelic series); with VAX1 [2], 7.37 upbm affinity estimate (log intensity, higher = more binding, comparable within an allelic series); in the assay with VAX1 [3], 7.28 upbm affinity estimate (log intensity, higher = more binding, comparable within an allelic series).

Turning to AAGTAGCT, the binding signal was 9.67 upbm affinity estimate (log intensity, higher = more binding, comparable within an allelic series) in the assay with VAX1 [1]; 9.41 upbm affinity estimate (log intensity, higher = more binding, comparable within an allelic series) with VAX1 [2]; 11.8 upbm affinity estimate (log intensity, higher = more binding, comparable within an allelic series) with NKX3-2 [4]; 9.35 upbm affinity estimate (log intensity, higher = more binding, comparable within an allelic series) in the assay with VAX1 [3]; 11.9 upbm affinity estimate (log intensity, higher = more binding, comparable within an allelic series) with NKX3-2 [5].

With CGGCAAGA, the binding signal was 7.12 upbm affinity estimate (log intensity, higher = more binding, comparable within an allelic series) with VAX1 [1]; 7.22 upbm affinity estimate (log intensity, higher = more binding, comparable within an allelic series) with VAX1 [2]; 7.11 upbm affinity estimate (log intensity, higher = more binding, comparable within an allelic series) with VAX1 [3].

On to AGGTAAAT, for which the binding signal with VAX1 [1] was 10.4 upbm affinity estimate (log intensity, higher = more binding, comparable within an allelic series); in the assay with VAX1 [2], 10.2 upbm affinity estimate (log intensity, higher = more binding, comparable within an allelic series); in the assay with VAX1 [3] it was 10.2 upbm affinity estimate (log intensity, higher = more binding, comparable within an allelic series).

In the case of GTCGAGCA, the binding signal was 7.29 upbm affinity estimate (log intensity, higher = more binding, comparable within an allelic series) with VAX1 [1]; 7.31 upbm affinity estimate (log intensity, higher = more binding, comparable within an allelic series) with VAX1 [2]; 7.41 upbm affinity estimate (log intensity, higher = more binding, comparable within an allelic series) with VAX1 [3].

With CAGCGCAC, the binding signal with VAX1 [1] was 7.28 upbm affinity estimate (log intensity, higher = more binding, comparable within an allelic series); in the assay with VAX1 [2] it was 7.22 upbm affinity estimate (log intensity, higher = more binding, comparable within an allelic series); in the assay with VAX1 [3], 7.26 upbm affinity estimate (log intensity, higher = more binding, comparable within an allelic series).

As for CGCCGCTC, the binding signal with VAX1 [1] was 7.19 upbm affinity estimate (log intensity, higher = more binding, comparable within an allelic series); with VAX1 [2], 7.18 upbm affinity estimate (log intensity, higher = more binding, comparable within an allelic series); with VAX1 [3] it was 7.31 upbm affinity estimate (log intensity, higher = more binding, comparable within an allelic series).

For AATATTGG, the binding signal with VAX1 [1] is 9.86 upbm affinity estimate (log intensity, higher = more binding, comparable within an allelic series); with VAX1 [2], 9.41 upbm affinity estimate (log intensity, higher = more binding, comparable within an allelic series); in the assay with VAX1 [3], 9.62 upbm affinity estimate (log intensity, higher = more binding, comparable within an allelic series).

AGCCCGTG: the binding signal with VAX1 [1] was 7.01 upbm affinity estimate (log intensity, higher = more binding, comparable within an allelic series); with VAX1 [2], 7.09 upbm affinity estimate (log intensity, higher = more binding, comparable within an allelic series); in the assay with VAX1 [3], 7.28 upbm affinity estimate (log intensity, higher = more binding, comparable within an allelic series).

Regarding CGAAGCAG, the binding signal with VAX1 [1] was 6.89 upbm affinity estimate (log intensity, higher = more binding, comparable within an allelic series); with VAX1 [2], 7.23 upbm affinity estimate (log intensity, higher = more binding, comparable within an allelic series); with VAX1 [3] it was 7.1 upbm affinity estimate (log intensity, higher = more binding, comparable within an allelic series).

Take GTCCCTAA: the binding signal with VAX1 [1] is 9.58 upbm affinity estimate (log intensity, higher = more binding, comparable within an allelic series); with VAX1 [2], 9.36 upbm affinity estimate (log intensity, higher = more binding, comparable within an allelic series); with VAX1 [3], 9.3 upbm affinity estimate (log intensity, higher = more binding, comparable within an allelic series).

On to CTGAGCCC, for which the binding signal in the assay with VAX1 [1] is 7.3 upbm affinity estimate (log intensity, higher = more binding, comparable within an allelic series); with VAX1 [2] it was 7.49 upbm affinity estimate (log intensity, higher = more binding, comparable within an allelic series); in the assay with VAX1 [3], 7.38 upbm affinity estimate (log intensity, higher = more binding, comparable within an allelic series).

Consider CAAATCTA, for which the binding signal in the assay with VAX1 [1] was 8.78 upbm affinity estimate (log intensity, higher = more binding, comparable within an allelic series); with VAX1 [2] it was 8.51 upbm affinity estimate (log intensity, higher = more binding, comparable within an allelic series).

With ATATGTCC, the binding signal with VAX1 [1] is 9.38 upbm affinity estimate (log intensity, higher = more binding, comparable within an allelic series); in the assay with VAX1 [2], 8.89 upbm affinity estimate (log intensity, higher = more binding, comparable within an allelic series); in the assay with VAX1 [3], 9.07 upbm affinity estimate (log intensity, higher = more binding, comparable within an allelic series).

Turning to GGTCTCCA, the binding signal is 7.04 upbm affinity estimate (log intensity, higher = more binding, comparable within an allelic series) with VAX1 [1]; 7.37 upbm affinity estimate (log intensity, higher = more binding, comparable within an allelic series) in the assay with VAX1 [2]; 7.2 upbm affinity estimate (log intensity, higher = more binding, comparable within an allelic series) with VAX1 [3].

For the sequence CCGGTGCC, the binding signal was 7.09 upbm affinity estimate (log intensity, higher = more binding, comparable within an allelic series) with VAX1 [1]; 7.25 upbm affinity estimate (log intensity, higher = more binding, comparable within an allelic series) with VAX1 [2]; 7.13 upbm affinity estimate (log intensity, higher = more binding, comparable within an allelic series) with VAX1 [3].
